Values quoted from earlier work as cited in PubChem BioAssay AID977611.
The campaign covered roughly 3,900 compounds. About 3,900 (100%) were called active. The limit is not given here; nearly all actives have Kd up to about 4200 µM. So high a share suggests a set chosen from earlier hits. Some of the results follow. Numbered stars: 1 amine (or outer) side, 2 acyl side, 3 side chain; on linkers, the order of the positions; unused ones are H or OH. Where a SMILES comes first, the peptide text is derived from it. Non-standard residues stand in square brackets, D forms with d. Square brackets hold non-standard residues; d marks the D form. Residues, ends and D or L forms follow the SMILES beside them. Peptide text beside a SMILES is read from it. [ ]: non-standard residue; d: D form. X1 = O=C([C@H](Cc1ccc(O[P+](O)(O)O)cc1)N[*:1])[*:2]; Thr(P(OH)3+) = C[C@@H](O[P+](O)(O)O)[C@H](N)C(=O)O; Orn(CH(NH2)2) = NC(N)NCCC[C@H](N)C(=O)O

Test: PubChem AID 977611
Details: PDB protein-ligand complexes, literature Kd

Q: With `COc1cc2c(c(OC)c1OC)C1=CCC(=O)C(=O)C=C1[C@@H](NC(C)=O)CC2` as the molecule, how does the Kd (protein: Bromodomain-containing protein 4, BRD4(1), PDB entry 4lys) read?
A: 46000 nM (active)

Q: For `COc1cc(/C=C/CO)ccc1O`, which Kd (protein: Coniferyl alcohol 9-O-methyltransferase, PDB entry 4e70) is on record?
A: 5260 nM (active)

Q: For `CC(C)[C@H](NC(=O)[C@H](Cc1ccc(O)cc1)NC(=O)[C@H](CC(N)=O)NC(=O)CNC(=O)[C@@H](N)CCCCN)C(=O)N[C@H](C(=O)N[C@H](C(=O)N[C@@H](CO[P+](O)(O)O)C(=O)N[C@@H](Cc1cnc[nH]1)C(=O)O)[C@@H](C)O)C(C)C`, which Kd (protein: phosphoserine (pSAb) scaffold Fab, PDB entry 4jfz) is on record?
A: 71 nM (active)

Q: Which Kd (protein: phosphoserine/threonine (pSTAb) scaffold Fab, PDB entry 4jg1) does the source give for `CC(C)[C@H](NC(=O)[C@H](Cc1ccc(O)cc1)NC(=O)[C@H](CC(N)=O)NC(=O)CNC(=O)[C@@H](N)CCCCN)C(=O)N[C@H](C(=O)N[C@H](C(=O)N[C@H](C(=O)N[C@@H](Cc1cnc[nH]1)C(=O)O)[C@@H](C)O[P+](O)(O)O)[C@@H](C)O)C(C)C` (H-KGNYVVT[Thr(P(OH)3+)]H-OH) here?
A: 232 nM (active)

Q: With `CC(C)[C@H](NC(=O)[C@H](Cc1ccc(O)cc1)NC(=O)[C@H](CC(N)=O)NC(=O)CNC(=O)[C@@H](N)CCCCN)C(=O)N[C@H](C(=O)N[C@H](C(=O)N[C@@H](CO[P+](O)(O)O)C(=O)O)[C@@H](C)O)C(C)C` as the molecule, how does the Kd (protein: phosphoserine/threonine (pSTAb) scaffold Fab, PDB entry 4jg0) read?
A: 172 nM (active)

Q: With `C[C@@H]1O[C@@H](Oc2c(-c3ccc(O)c(O)c3)oc3cc(O)cc(O)c3c2=O)[C@H](O)[C@H](O)[C@H]1O` as the molecule, how does the Kd (protein: Ribosomal protein S6 kinase alpha-3, PDB entry 4gue) read?
A: 5800 nM (active)

Q: With `CC1=CC(N)c2ccccc2N1CCCCCCCCCCN1c2ccccc2C(N)=CC1C` (configuration not stated) as the molecule, how does the Kd (protein: Putative regulatory protein, PDB entry 3vw0) read?
A: 21200 nM (active)

Q: For `Cc1cc(=N)c2ccccc2n1CCCCCCCCCCN1c2ccccc2C(N)=CC1C` (configuration not stated), which Kd (protein: Chitinase A(W275G mutant), PDB entry 3art) is on record?
A: 37000 nM (active)

Q: With `Cc1cc(=N)c2ccccc2n1CCCCCCCC/C=C/N1c2ccccc2C(N)=CC1C` (configuration not stated) as the molecule, how does the Kd (protein: Chitinase A, PDB entry 3arp) read?
A: 70 nM (active)

Q: With `CCOc1cc(C(=O)O)nc2c(NC(=O)c3cc(O)c4cccc(NC(=O)c5cc(O)c6cccc(NC(=O)c7cc(OCC(C)C)c8cccc(NC(=O)NCCCCOc9cccc(CNC(=O)c%10ccc(S(N)(=O)=O)cc%10)c9)c8n7)c6n5)c4n3)cccc12` as the molecule, how does the Kd (protein: Human Carbonic Anhydrase II, PDB entry 4lp6) read?
A: 5.36 nM (active)

Q: Which Kd (protein: HISTIDINE ACID PHOSPHATASE, PDB entry 4aro) does the source give for `OS(O)(O)OC1C(OS(O)(O)O)C(OS(O)(O)O)C(OS(O)(O)O)C(OS(O)(O)O)C1OS(O)(O)O` (configuration not stated) here?
A: 160 nM (active)

Q: Which Kd (protein: Free fatty acid receptor 1,Lysozyme hGPR40(L42A,F88A,G103A,Y202F mutant), PDB entry 4phu) does the source give for `Cc1cc(OCCCS(C)(=O)=O)cc(C)c1-c1cccc(COc2ccc3c(c2)OC[C@H]3CC(=O)O)c1` here?
A: 12 nM (active)

Q: With `CN(C)CCCn1cc(C2C(=O)NC(=O)C2c2c[nH]c3ccccc23)c2ccccc21` (configuration not stated) as the molecule, how does the Kd (protein: human PIM1 kinase domain, PDB entry 1xws) read?
A: 10 nM (active)

Q: Which Kd (protein: Ferric vibriobactin ABC transporter, periplasmic ferric vibriobactin-binding protein, PDB entry 3r5t) does the source give for `C[C@H]1O[C@@H](c2cccc(O)c2O)N[C@@H]1C(=O)NCCCN(CCCNC(=O)c1cccc(O)c1O)C(=O)[C@H]1N[C@H](c2cccc(O)c2O)O[C@@H]1C` here?
A: 2.65 nM (active)

Q: Which Kd (protein: CHOLINE KINASE ALPHA, PDB entry 3zm9) does the source give for `CN(C)C1=CCN(Cc2ccc(CCCCc3ccc(Cn4cnc5c(N)ncnc54)cc3)cc2)C=C1` here?
A: 38 nM (active)

Q: Which Kd (protein: Fibronectin, PDB entry 4pz5) does the source give for Ac-SISYTDEIEEEDYD-OH here?
A: 121 nM (active)

Q: For `CC[C@H](C)[C@H](NC(=O)[C@H](CO)NC(=O)[C@H](CO)NC(=O)[C@H](CCC(N)=O)NC(=O)[C@@H](NC(=O)[C@H](CCC(N)=O)NC(=O)[C@H](CCCNC(N)N)NC(=O)[C@H](Cc1ccccc1)NC(=O)[C@@H](NC(=O)[C@@H](N)CCCNC(N)N)[C@@H](C)O)C(C)C)C(=O)N[C@@H](CO)C(=O)N[C@@H](CC(=O)O)C(=O)N[C@@H](Cc1ccccc1)C(=O)N[C@@H](Cc1ccc(O)cc1)C(=O)N[C@@H](CC(=O)O)C(=O)O` (H-[Orn(CH(NH2)2)]TF[Orn(CH(NH2)2)]QVQSSISDFYD-OH), which Kd (protein: Lipoprotein outS, PDB entry 4k0u) is on record?
A: 55 nM (active)

Q: Which results are given for `CC[C@H](C)[C@H](NC(=O)[C@@H](NC(=O)[C@H](CC(C)C)NC(=O)[C@@H](N)CO)[C@@H](C)O)C(=O)N[C@@H](Cc1ccc(O[P+](O)(O)O)cc1)C(=O)N[C@@H](C)C(=O)N[C@@H](CCC(N)=O)C(=O)N[C@H](C(=O)N[C@@H](CCC(N)=O)C(=O)N[C@@H](CCCCN)C(=O)O)C(C)C` (H-SLTI[X1]AQVQK-OH)?
A: Kd (protein: EWS/FLI1 activated transcript 2(ETA-2), PDB entry 1i3z): 131 nM (active); Kd (protein: SAP, PDB entry 1d4w): 120 nM (active)

Q: Which Kd (protein: Dynein light chain 1, cytoplasmic LC8, PDB entry 4qh8) does the source give for `CC[C@H](C)[C@H](NC(=O)[C@H](CC(=O)O)NC(=O)[C@H](CS)NC(=O)[C@H](CCC(N)=O)NC(=O)[C@@H](NC(=O)CNC(=O)[C@@H](NC(=O)[C@@H](NC(=O)[C@H](CO)NC(=O)[C@H](CO)NC(=O)[C@H](C)N)[C@@H](C)O)[C@@H](C)O)[C@@H](C)O)C(N)=O` (H-ASSTTGTQCDI-NH2) here?
A: 12800 nM (active)

Q: With H-YAESGIQTDL-OH as the molecule, how does the Kd (protein: Dynein light chain 1, cytoplasmic, PDB entry 4ds1) read?
A: 17900 nM (active)

Q: For `CC[C@H](C)[C@H](NC(=O)[C@@H](NC(=O)[C@H](CC(C)C)NC(=O)[C@H](CO)NC(=O)[C@@H](N)CCCCN)[C@@H](C)O)C(=O)N[C@@H](Cc1ccc(O)cc1)C(=O)N[C@@H](C)C(=O)N[C@@H](CCC(N)=O)C(=O)N[C@H](C(=O)N[C@@H](CCC(N)=O)C(=O)N[C@@H](CCCCN)C(=O)O)C(C)C` (H-KSLTIYAQVQK-OH), which Kd (protein: SAP, PDB entry 1d4t) is on record?
A: 650 nM (active)

Q: With `CC[C@H](C)[C@H](NC(=O)[C@H](Cc1ccccc1)NC(=O)[C@@H](NC(=O)[C@H](CO)NC(=O)[C@H](CO)NC(=O)[C@H](C)NC(=O)[C@@H](NC(=O)[C@@H](N)CCCNC(N)N)C(C)C)C(C)C)C(=O)N[C@H](C(=O)O)[C@@H](C)O` (H-[Orn(CH(NH2)2)]VASSVFIT-OH) as the molecule, how does the Kd (protein: Filamin-A, PDB entry 2w0p) read?
A: 300 nM (active)

Q: For `CC(C)C[C@H](NC(=O)[C@H](CC(C)C)NC(=O)[C@H](CC(N)=O)NC(=O)[C@@H](NC(=O)[C@H](C)NC(=O)[C@H](CCCCN)NC(=O)[C@H](CO)NC(=O)[C@H](CCCCN)NC(=O)[C@@H](NC(=O)[C@@H](N)CC(C)C)C(C)C)[C@@H](C)O)C(=O)N[C@H](C=O)Cc1ccc(O)cc1` (H-LVKSKATNLLY-aldehyde), which Kd (protein: ATP-Dependent Clp Protease Adapter Protein ClpS, PDB entry 2w9r) is on record?
A: 4800 nM (active)

Q: For `N[C@@H](CC(=O)O)C(=O)N[C@@H](Cc1c[nH]c2ccccc12)C(=O)N[C@@H](CCC(=O)O)C(=O)N[C@@H](Cc1ccccc1)C(=O)O` (H-DWEF-OH), which Kd (protein: human protein 25? (MO25?), PDB entry 1upk) is on record?
A: 400 nM (active)

Q: With `C[C@H](N)C(=O)N[C@@H](Cc1c[nH]c2ccccc12)C(=O)N[C@@H](CC(N)=O)C(=O)N[C@@H](CO)C(=O)O` (H-AWNS-OH) as the molecule, how does the Kd (protein: mRNA-capping enzyme subunit alpha Pce1, PDB entry 4pz8) read?
A: 1190 nM (active)

Q: For H-GWNSFQSS-OH, which Kd (protein: GAE domain of ADP-ribosylation factor-binding protein GGA1(GGA1-GAE), PDB entry 2dwx) is on record?
A: 180000 nM (active)
